Test results reported in PubChem BioAssay AID651820 (National Center for Advancing Translational Sciences (NCATS), 2012).
In all, about 340,000 compounds went through this assay and about 12,000 (3.5%) were called active. Where a call stands in place of a potency, no number is given. Roughly 18% stayed inconclusive and do not appear here. Many of the other results were omitted from the sample, so actives are more common in it than they were. Some compounds were tested as several samples or in several runs, with calls that do not always agree. A number with no mark means an inactive call. Calls come from the whole dose curve; as a rule, active = well fitted inhibition curve with a large enough effect; inconclusive = small, poorly fitted or top-dose-only effect, or another doubt; inactive = no such curve, though single readings can be large or run the other way.
Potency is the fitted concentration of half-maximal effect.

Assay: qHTS Assay for Inhibitors of Hepatitis C Virus (HCV)
Settings: Huh7.5.1 HCVcc-Cre infection, luciferase reporter, 44 h; series mostly up to 41.8 µM
Outline: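 Infectious HCVcc-Cre (~0.5 moi) was added to cells just after compound, with cells seeded 4 h earlier at 1,000 per well. Luciferase activity after 44 h culture reported infection; substrate was incubated 15 min at room temperature before reading.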
With `COC(=O)c1ccc(C)c(NC(=O)Cn2c(C)csc2=O)c1` the Potency was “inactive”. In the case of `CCOc1ncccc1C(=O)OCC(=O)Nc1cccc(S(=O)(=O)N2CCCCCC2)c1`, the Potency is reported as “inactive”. For `Cc1ccccc1NC(=O)NNC(=O)OC(C)(C)C`, the Potency was “inactive”. For `CC(=O)N1c2ccc(S(=O)(=O)N3CCC(C(=O)NC4CCCC(C)C4C)CC3)cc2CC1C` (stereo not given), the Potency was “inactive”. In the case of `COc1cc(/C=C/C(=O)OCC(=O)c2ccccc2)cc(OC)c1OC`, the Potency is reported as “inactive”. With `COC(=O)c1ccc(COc2ccc(/C=C/C(=O)c3ccc(OC)c(CSCC(=O)O)c3)cc2OC)cc1` the Potency was “inactive”. In the case of `Cn1c(=O)[nH]c(=O)c2c1nc(Br)n2CCCCSc1nc2ccccc2o1`, the Potency is reported as 12.6 µM (active). In the case of `COC(=O)C1CCN(C(=O)NC2CC(=O)N(c3ccc4c(c3)OCCO4)C2)CC1` (stereo not given), the Potency is reported as “inactive”. With `O=C(NCc1ccncc1)C1CCCN(S(=O)(=O)c2ccc(Br)cc2)C1` (stereo not given) the Potency was “inactive”. In the case of `CCCCCC(O)c1cccc(OCc2ccc3ccccc3n2)c1` (stereo not given), the Potency is reported as 14.1 µM (active) and the activity change, negative = inhibition is reported as 0.332% [at 8.37 µM]. In the case of `CC(=O)c1ccc2c(c1)c1ccccc1n2CC(C)C`, the Potency is reported as 2.51 µM (active). For `Cc1ccccc1NC(=O)Cc1nc(COC(=O)c2ccc(C(F)(F)F)cc2)cs1`, the Potency was “inactive”. With `CC12CCCCC1=CC(=O)CC2` (stereo not given) the Potency was “inactive”. In the case of `O=C(Cn1cnc2ccccc2c1=O)NNC(=O)c1ccccc1F`, the Potency is reported as “inactive”. For `O=C1NC(Cc2ccc(O)cc2)c2nc3ccc(Cl)cc3c(=O)n2-c2ccccc21` (stereo not given), the Potency was “inactive”. In the case of `Cc1cccc(-c2oc3ccc(-c4ccc5c(c4)OCO5)cc3c2C#Cc2cncn2C)c1`, the Potency is reported as “inactive”. For `Cc1ccc(S(=O)(=O)c2cc3c(=O)n4cccc(C)c4nc3n(CCc3ccccc3)c2=N)cc1C`, the Potency was “inactive”. With `O=C(c1ccc(Cl)c(S(=O)(=O)N2CCCCCC2)c1)N1CCN(c2ccc(O)cc2)CC1` the Potency was “inactive”. With `O=C1c2ccccc2S(=O)(=O)N1CC(O)Cn1c2ccccc2c2ccccc21` (stereo not given) the Potency was “inactive”. In the case of `Cc1ccc(S(=O)(=O)N2CCC(C(=O)OCC(=O)N(C)c3ccccc3)CC2)cc1C`, the Potency is reported as “inactive”. For `COc1ccc(S(=O)(=O)N2CCOCC2)cc1NC(=O)CC1CC2CCC1C2` (stereo not given), the Potency was “inactive”. For `COc1ccc(C(=O)C[n+]2ccc(C)cc2)cc1`, the Potency was “inactive”. In the case of `CN(C)c1nc(N)nc(CSc2ccccn2)n1`, the Potency is reported as “inactive”. For `CN(C)CCCNC(=O)/C=C/c1ccc(OCc2c(F)cccc2Cl)cc1`, the Potency was 2.82 µM (active). For `CCN1C[C@@H]2[C@@H]3C(=O)N(Cc4ccccc4)C(=O)[C@@H]3[C@](Cc3ccccc3)(C(=O)OC)N2C1=NC1CCCCC1`, the activity change, negative = inhibition was 11.2% [at 8.37 µM]. With `COc1cccc(CC(=O)Nc2nc(-c3ccc(OC)c(OC)c3)cs2)c1` the Potency was 12.6 µM (active). In the case of `O=C(Cn1cnc2c(OCc3ccccc3)ncnc21)NCCCn1ccnc1`, the Potency is reported as “inactive”. With `O=[N+]([O-])c1cccc(C=NN=Cc2ccccc2O)c1` the Potency was “inactive”. With `CCN(C(=O)CSc1nnnn1-c1ccccc1OC)C1CCS(=O)(=O)C1` (stereo not given) the Potency was “inactive”. With `CCOc1ccc(-c2n[nH]c(C)c2-c2ccccn2)c(O)c1` the Potency was “inactive”. In the case of `O=C(Nc1ccon1)c1cccc(Cl)c1`, the Potency is reported as “inactive”. With `CC(=O)c1c(C)oc2ccc(NS(=O)(=O)c3ccccc3)cc12` the Potency was “inactive”. For `CN(CC#CCC(c1ccccc1)c1ccccc1)C(C)(C)C`, the Potency was 10 µM (active). In the case of `N=c1n(Cc2ccc(Cl)cc2)c2ccccc2n1CC(O)c1ccco1` (stereo not given), the Potency is reported as 11.2 µM (active). In the case of `O=c1ccc(S(=O)(=O)N2CCCC2)cn1Cc1nc(-c2ccccc2)no1`, the Potency is reported as “inactive”. In the case of `CCOC(=O)C(C)n1cnc2sc(C)c(C)c2c1=O` (stereo not given), the Potency is reported as “inactive”. With `CCCCn1c(SCC(=O)NCC2CCCO2)nc2ccc(N3CCOCC3)cc2c1=O` (stereo not given) the Potency was “inactive”. In the case of `O=C(CSc1nc(=O)n2ccccc2n1)Nc1ccc2c(c1)OCCO2`, the Potency is reported as “inactive”. In the case of `CC(NC(=O)c1ccccc1SCC(=O)N1CCCC1)c1ccccc1` (stereo not given), the Potency is reported as “inactive”. For `COc1cc(/C=N/NC(=O)c2cc(-c3ccccc3C)nc3ccccc23)cc(OC)c1O`, the Potency was “inactive”. With `COc1ccccc1CNC(=O)COC(=O)CNS(=O)(=O)c1ccc(NC(C)=O)cc1` the Potency was “inactive”. In the case of `CC(=O)N1CCCc2cc(S(=O)(=O)CCC(=O)N3CCN(c4ccccc4)CC3)ccc21`, the Potency is reported as “inactive”. With `CC(CN1CCOCC1)c1ccccc1` (stereo not given) the Potency was “inactive”. For `O=C(C1CCCN(S(=O)(=O)c2ccccc2)C1)N1CCN(c2ccc(F)cc2)CC1` (stereo not given), the Potency was 20 µM (active). For `Cc1nc(Nc2ccccc2F)c2nnn(Cc3ccccc3Cl)c2n1`, the Potency was “inactive”. With `C#CCOCCOCCOCCNc1nc(N2CCN(C(=O)[C@H](CO)n3cc([C@@H](N)C(C)C)nn3)CC2)nc(N2CCN(C(=O)[C@H](CCC(=O)O)n3cc([C@@H](N)[C@H](C)CC)nn3)CC2)n1` the Potency was “inactive”. For `Cc1cccn2c(=O)nc(SCC(=O)NCc3ccccc3Cl)nc12`, the activity change, negative = inhibition was 2.77% [at 8.37 µM]. With `CCCCn1c(=O)c(C(C)=O)c(O)c2ccccc21` the Potency was “inactive”. With `Cc1cccc(NC(=O)c2ccc([N+](=O)[O-])o2)c1` the Potency was 3.55 µM (active). For `COCC(C)NCc1cc(Br)ccc1OC` (stereo not given), the Potency was “inactive”. With `Cc1ccc(CNC(=O)Cn2cnc3c(NCc4ccccc4)ncnc32)o1` the Potency was “inactive”. In the case of `COc1ccc(Nc2nc(-c3cccnc3)nc3ccccc23)cn1`, the Potency is reported as 7.94 µM (active). In the case of `CC/C(=N\NC(=S)NC(C)C)c1ccc(OC(F)F)cc1`, the Potency is reported as 10 µM (active). For `COc1ccc(C(=O)COC(=O)C(O)c2ccccc2)c(OC)c1` (stereo not given), the Potency was “inactive”. With `C[C@]12CC[C@H](O)CC1=CCC1C2CC[C@@]2(C)C1CC[C@@H]2NC(=O)CCC(=O)O` (stereo not given in full) the Potency was “inactive”. With `CC(=NNC(=O)c1ccncc1)c1ccc(Cl)c(Cl)c1` the Potency was “inactive”. With `Cc1ccccc1C(=O)NC(=S)Nc1ccc(N2CCN(C(=O)c3ccccc3)CC2)cc1` the Potency was 11.2 µM (active). In the case of `CC[C@@H](C)[C@@H]1CN([C@@H](C)CN2CCC[C@H]2CN2C(N)=NC[C@H]2C(C)C)C(=N)N1CCc1ccc(Cl)c(Cl)c1`, the Potency is reported as “inactive”. In the case of `Cc1ccc(NS(=O)(=O)c2ccc(-c3coc(C)n3)cc2)c(C)c1`, the Potency is reported as 11.2 µM (active). For `CN(CC(=O)NC(=O)Nc1ccccc1F)Cc1ccccc1`, the Potency was “inactive”. In the case of `COc1ccc(OCCCCN2CCC(C)CC2)cc1`, the Potency is reported as “inactive”. In the case of `COc1ccccc1NC(=O)CSc1nc2sc3c(c2c(=O)n1-c1ccccc1)CCN(C)C3`, the Potency is reported as “inactive”. For `COc1cc(NC(=O)C2=CC(c3ccco3)=NS(=O)(=O)N2C)cc(OC)c1OC`, the Potency was “inactive”. With `COc1ccccc1OCc1nc2ccccc2s1` the Potency was “inactive”.
